# Tested on: Pseudomonas aeruginosa PA14 dppA1-A5 penta mutant + pBBR5.DppA1 (PA14_58350)
# Assay: respiration area under curve with compound as sole nitrogen source, 24 h (OmniLog AUC (arbitrary units)); higher = more respiration / better utilisation as nitrogen source, active = 2000 or more
# Protocol: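 Biolog Phenotype MicroArray plates PM6-PM8: each di/tripeptide is the sole nitrogen source. Tetrazolium reduction was read in the OmniLog for 24 h at 37°C and summarised as area under the respiration curve (arbitrary units). Values below 2000 count as no respiration. Strain is the SBP penta mutant complemented with DppA1 on a plasmid under its native promoter. Lys/His/Cys peptides are excluded.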
row,Structure (SMILES),respiration area under curve
1,CC(C)C[C@H](N)C(=O)N[C@@H](C)C(=O)O (plate: PM6),7500 (active)
2,O=C(O)[C@H](Cc1ccc(O)cc1)NC(=O)[C@@H]1CCCN1 (plate: PM7),11800 (active)
3,CC(C)C[C@H](N)C(=O)N[C@@H](CC(N)=O)C(=O)O (plate: PM8),11100 (active)
4,N[C@@H](Cc1ccccc1)C(=O)N[C@@H](CCC(=O)O)C(=O)O (plate: PM8),2880 (active)
5,CC(C)[C@H](NC(=O)[C@@H](N)Cc1ccc(O)cc1)C(=O)O (plate: PM8),6630 (active)
6,CSCC[C@H](N)C(=O)NCC(=O)O (plate: PM7),3910 (active)
7,CC(C)C[C@H](NC(=O)[C@@H](N)Cc1c[nH]c2ccccc12)C(=O)O (plate: PM7),3710 (active)
8,CC[C@H](C)[C@H](NC(=O)[C@H](C)N)C(=O)O (plate: PM8),7110 (active)
9,CC[C@H](C)[C@H](NC(=O)[C@@H](N)Cc1ccccc1)C(=O)O (plate: PM7),7890 (active)
10,CC(C)C[C@H](N)C(=O)N[C@@H](CCCN=C(N)N)C(=O)O (plate: PM6),8260 (active)
11,C[C@@H](O)[C@H](N)C(=O)N[C@@H](CCCN=C(N)N)C(=O)O (plate: PM7),14200 (active)
12,CC(C)C[C@H](NC(=O)[C@@H](N)CO)C(=O)O (plate: PM7),6240 (active)
13,CSCC[C@H](NC(=O)[C@@H](N)Cc1ccccc1)C(=O)O (plate: PM8),805 (inactive)
14,NC(=O)C[C@H](NC(=O)[C@@H](N)CO)C(=O)O (plate: PM8),10900 (active)
15,C[C@H](N)C(=O)N[C@@H](CO)C(=O)O (plate: PM6),8180 (active)
16,C[C@H](NC(=O)[C@@H](N)[C@@H](C)O)C(=O)O (plate: PM7),8470 (active)
17,CC(C)C[C@H](N)C(=O)N[C@@H](CO)C(=O)O (plate: PM7),12700 (active)
18,CCC(C)C(N)C(=O)NC(CC(N)=O)C(=O)O (stereo not given) (plate: PM8),7760 (active)
19,C[C@@H](O)[C@H](N)C(=O)N[C@@H](CO)C(=O)O (plate: PM8),5330 (active)
20,NCC(=O)N1CCC[C@H]1C(=O)O (plate: PM6),7310 (active)

row,Structure (SMILES),respiration area under curve
1,N[C@@H](CO)C(=O)N[C@@H](Cc1ccccc1)C(=O)O (plate: PM7),6220 (active)
2,CC(C)C[C@H](NC(=O)[C@@H](N)Cc1ccc(O)cc1)C(=O)O (plate: PM7),6720 (active)
3,N[C@@H](CC(=O)O)C(=O)NCC(=O)O (plate: PM8),2620 (active)
4,N[C@@H](Cc1ccc(O)cc1)C(=O)N[C@@H](Cc1ccc(O)cc1)C(=O)O (plate: PM7),6170 (active)
5,CC[C@H](C)[C@H](NC(=O)[C@@H](N)C(C)C)C(=O)O (plate: PM7),6870 (active)
6,CSCCC(NC(=O)C(N)CC(C)C)C(=O)O (stereo not given) (plate: PM6),1220 (inactive)
7,CC(C)[C@H](N)C(=O)N[C@@H](CCCN=C(N)N)C(=O)O (plate: PM7),12100 (active)
8,NC(N)=NCCC[C@H](N)C(=O)N[C@@H](CO)C(=O)O (plate: PM6),7830 (active)
9,N[C@@H](Cc1c[nH]c2ccccc12)C(=O)NCC(=O)O (plate: PM7),1010 (inactive)
10,C[C@@H](O)[C@H](N)C(=O)N[C@@H](CC(=O)O)C(=O)O (plate: PM8),3640 (active)
11,CC(C)CC(N)C(=O)NC(Cc1c[nH]c2ccccc12)C(=O)O (stereo not given) (plate: PM7),8370 (active)
12,C[C@H](N)C(=O)N[C@@H](CC(=O)O)C(=O)O (plate: PM8),9070 (active)
13,CC[C@H](C)[C@H](N)C(=O)N[C@H](C(=O)O)[C@@H](C)CC (plate: PM6),1010 (inactive)
14,CC(C)[C@H](N)C(=O)N[C@@H](CCC(N)=O)C(=O)O (plate: PM8),7140 (active)
15,N[C@@H](Cc1c[nH]c2ccccc12)C(=O)N[C@@H](CC(=O)O)C(=O)O (plate: PM7),502 (inactive)
16,NC(=O)CC[C@H](NC(=O)[C@@H](N)CCCN=C(N)N)C(=O)O (plate: PM6),8870 (active)
17,CC[C@H](C)[C@H](N)C(=O)N[C@@H](Cc1c[nH]c2ccccc12)C(=O)O (plate: PM6),287 (inactive)
18,O=C(O)[C@H](Cc1c[nH]c2ccccc12)NC(=O)[C@@H]1CCCN1 (plate: PM8),1320 (inactive)
19,CC[C@H](C)[C@H](NC(=O)[C@@H](N)CC(C)C)C(=O)O (plate: PM6),3910 (active)
20,C[C@H](N)C(=O)NCC(=O)O (plate: PM6),6240 (active)
